TROY signal inh: TROY signaling inhibition; Q293 LMP1-TROYcd NF-kB luciferase reporter, 4 h; inhibition, % at 10 µM; AID 1347056; actives 0.98% (n = 360,000);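 active = compounds whose plate-normalised and pattern-corrected inhibition of the luciferase reporter signal at the single screening dose is 50% or more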
KKLEB cytotox: counter-screen for CF NF-kB inhibitors: cytotoxicity. actives 0.36% (n = 360,000). activity change (cytotoxicity), % at 5 µM. KKLEB CF airway cells viability, ATPlite luminescence, overnight; hits give low values; cells stimulated with P. aeruginosa culture filtrate;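 active = corrected activity change at or below -50% at 5 µM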
Peg3 prom inh: Peg3 promoter activity inhibition | HeLa PEG-Prom luciferase reporter, luminescence, overnight | inhibition, % at 20 µM | actives 1.7% (n = 360,000);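 active = inhibition of at least 50% at 20 µM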
TWEAK-Fn14 inh: TWEAK-Fn14 signaling inhibition | TWEAK-stimulated Fn14 reporter cells, luciferase luminescence, 8 h | actives 2% (n = 360,000) | inhibition, % at 10 µM; in the data active = inhibition above about 50%
CF NFkB block: blocks PAF-induced NF-kB reporter in cystic fibrosis cells; actives 0.86% (n = 360,000); inhibition, % at 5 µM; KKLEB NF-kB-GFP reporter, GFP fluorescence overnight;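 active = at least 50% inhibition at 5 µM, scaled per plate between neutral and stimulator controls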;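 note: PAF is a Pseudomonas aeruginosa culture filtrate used as stimulus; plate controls were PAF-stimulated DMSO wells for no effect and unstimulated DMSO wells for full effect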
HIF-2a block: inhibitors of HIF-2a; inhibition, % at 18.8 µM; 786-0 RCC cells HIF-2a reporter, luciferase luminescence, overnight; actives 0.72% (n = 360,000);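 active = inhibition of the luminescence signal of 40% or more relative to plate controls, in a single-dose primary screen at 18.75 µM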
Mdm2 MdmX conf: Mdm2/MdmX (human) interaction inhibition, confirmed; shares compounds with HIF-2a block; SaOS-2 split-luciferase Mdm2/MdmX complementation, luminescence; inhibition, % at 8 µM; actives 99% (n = 740); AID 504601;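 active = mean inhibition of the luminescence signal across two replicates at or above 26 percent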
Target sequence (O15151 whole entry, looked up): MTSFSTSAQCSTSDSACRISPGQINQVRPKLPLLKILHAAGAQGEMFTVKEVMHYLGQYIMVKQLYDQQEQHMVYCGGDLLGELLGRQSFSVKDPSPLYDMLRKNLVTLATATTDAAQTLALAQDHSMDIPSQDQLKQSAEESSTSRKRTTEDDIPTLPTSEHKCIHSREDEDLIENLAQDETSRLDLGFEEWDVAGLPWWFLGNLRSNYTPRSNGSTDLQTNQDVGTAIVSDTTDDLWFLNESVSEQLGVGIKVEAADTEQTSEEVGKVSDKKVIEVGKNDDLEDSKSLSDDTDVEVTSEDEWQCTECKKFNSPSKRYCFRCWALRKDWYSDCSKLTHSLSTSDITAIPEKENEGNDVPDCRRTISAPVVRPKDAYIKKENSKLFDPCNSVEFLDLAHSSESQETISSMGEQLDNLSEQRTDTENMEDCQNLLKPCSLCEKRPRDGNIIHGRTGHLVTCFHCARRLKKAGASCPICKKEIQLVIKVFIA
Target sequence (Q00987 whole entry, looked up): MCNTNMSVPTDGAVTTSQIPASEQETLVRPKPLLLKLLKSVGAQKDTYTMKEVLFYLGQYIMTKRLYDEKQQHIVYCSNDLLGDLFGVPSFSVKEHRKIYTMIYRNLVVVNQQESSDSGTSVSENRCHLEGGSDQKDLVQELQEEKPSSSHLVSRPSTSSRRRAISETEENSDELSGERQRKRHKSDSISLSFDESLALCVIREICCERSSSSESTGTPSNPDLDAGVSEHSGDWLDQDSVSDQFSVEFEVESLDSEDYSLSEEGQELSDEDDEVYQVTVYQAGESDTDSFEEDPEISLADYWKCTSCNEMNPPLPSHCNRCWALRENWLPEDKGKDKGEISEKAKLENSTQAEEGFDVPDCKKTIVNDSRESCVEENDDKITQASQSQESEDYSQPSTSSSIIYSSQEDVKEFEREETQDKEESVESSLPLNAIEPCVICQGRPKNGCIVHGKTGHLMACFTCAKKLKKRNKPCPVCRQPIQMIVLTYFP
HIF-2a inh conf: confirmation of HIF-2a inhibitors. 786-0 RCC cells, HIF-2a luciferase reporter luminescence, overnight. shares compounds with HIF-2a block. actives 56% (n = 1,800). inhibition, % at 18.8 µM. AID 651580;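 active = mean inhibition across four replicates of at least 40 percent at the single tested concentration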
HIF-1a counter: HIF-1a inhibition counter-screen for HIF-2a hits; MiaPaCa-2 HIF-1a luciferase reporter, desferoxamine, overnight; inhibition, % at 18.8 µM; shares compounds with HIF-2a block; actives 72% (n = 1,800);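 active = mean inhibition of the reporter signal across four replicates at the single tested dose of 50% or more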
Numbers without * were called inactive; . = not tested or not shown. Shown are actives, neighbours in structure and some others; about 4% of the full set was active somewhere.

SMILES	TROY signal inh	KKLEB cytotox	Peg3 prom inh	TWEAK-Fn14 inh	CF NFkB block	HIF-2a block	HIF-2a inh conf	HIF-1a counter	others
CCc1ccc2cc(C)cnc2n1	2.1	2.9	-24.4	1.8	-5.2	4.1	.	.
Cc1ccc(S(=O)(=O)Nc2cccc3cccnc23)cc1	79.5*	6.4	109.1*	106.9*	56.7*	81.3*	65.9*	-178.8	Mdm2 MdmX conf=103.2*
Cc1cc(C)n(C(=O)/C(C#N)=N/Nc2cc(Cl)cc(Cl)c2)n1	67.5*	-62.0*	33.8	51.3*	56.8*	5.4	.	.	Mdm2 MdmX conf=95.0*
c1ccc(NC2=NCCN2CC2CCCC2)cc1	-2.7	7.9	-1.0	-12.3	11.4	17.0	.	.
Cn1nc([N+](=O)[O-])nc1Sc1nnc(-c2ccccc2)o1	-4.8	-13.4	28.6	68.6*	27.7	30.9	.	.	Mdm2 MdmX conf=75.2*
COc1ccc(-c2oc3ccccc3c(=O)c2OC(C)=O)cc1	-9.7	5.4	-116.7	19.7	24.4	-51.1	.	.	Mdm2 MdmX conf=92.7*
COC(=O)[C@]1(Cc2ccccc2)N[C@H](CN(C)C(=O)COc2ccccc2)[C@@H]2C(=O)N(C)C(=O)[C@@H]21	-12.2	13.8	7.6	14.1	-6.8	7.7	.	.
COCCN1C[C@@H](CO)O[C@@H](n2cnc3c(NC4CCC4)ncnc32)C1	4.0	4.8	22.6	1.5	-26.5	5.2	.	.
CCc1cc(SC#N)cc(CC)c1NC(=O)CCl	14.2	-29.9	47.3	24.9	38.6	49.2*	34.8	-22.9
CN(C)CCNc1nc(Oc2cccc(F)c2)c2sccc2n1	-12.4	-9.5	-3.7	-4.0	-2.3	-3.8	.	.
COc1ccc(C(C(=O)NC2CCCC2)n2c(CSCCOc3ccccc3)nc3ccccc32)cc1 (stereo not drawn)	.	.	.	.	.	43.1*	74.4*	62.8*
CC1CCc2nc(NC(=O)c3ccco3)sc2C1 (stereo not drawn)	65.7*	-31.2	17.9	95.8*	-17.9	43.1*	71.5*	88.3*
Cc1cccc(OCC(=O)NNC(=O)CCN2CCN(c3ccccc3)CC2)c1C	3.0	-19.4	-4.3	23.8	10.2	16.6	.	.
O=C(NCc1ccc(Cl)cc1)c1ccc2c(=O)n(CC3CCCO3)c(=S)[nH]c2c1 (stereo not drawn)	-5.1	-9.0	22.7	20.8	14.4	14.2	.	.
Cc1ccc(C2CC(c3cccs3)=NN2C(=O)CCl)cc1 (stereo not drawn)	-46.0	-60.6*	27.7	65.3*	77.0*	-127.1	.	.	Mdm2 MdmX conf=102.5*
CCCC(NC(=O)CCc1c(C)c2cc3c4c(oc3c(C)c2oc1=O)CCCC4)C(=O)O (stereo not drawn)	20.6	7.1	-47.3	34.6	14.3	52.1*	66.8*	50.5*
COCC(C)n1c(C)cc(C(=O)COC(=O)c2cc(=O)[nH]c3ccccc23)c1C (stereo not drawn)	82.6*	-2.6	52.0*	88.1*	3.6	43.2*	44.8*	36.3
COC(=O)Cc1ccc(NC(=O)c2ccc(C(C)(C)C)cc2)cc1	19.3	-8.3	-44.2	44.7	4.9	89.8*	93.9*	40.4
CCOC(=O)c1c(C)[nH]c(C(=O)COC(=O)CCSc2ccccc2)c1C	5.4	-2.2	-194.4	-46.7	-4.0	-203.9	.	.
O=C1OC(c2ccccc2)(c2ccc3cc(O)ccc3c2)c2ccccc21 (stereo not drawn)	28.5	-18.6	78.8*	60.1*	-1.1	40.4*	19.2	98.0*
CCOC(=O)c1sc(C)c(C(=O)NCCCN2CCOCC2)c1N	9.2	-4.6	6.4	-2.7	6.2	9.7	.	.
Cc1c(Nc2cc(Cl)c3nonc3c2[N+](=O)[O-])c(=O)n(-c2ccccc2)n1C	83.6*	-55.6*	104.7*	50.3*	94.0*	98.1*	98.5*	104.6*	Mdm2 MdmX conf=103.2*
Cn1c(/C=C/c2ccc(Cl)cc2)c([N+](=O)[O-])c(=O)n(C)c1=O	4.0	6.4	15.2	56.4*	26.7	62.8*	44.4*	18.0
CC(=O)c1c(C)[nH]c(C(=O)N2CCCCCC2)c1C	-13.8	9.3	9.4	4.6	-8.4	10.8	.	.
Cc1cc([N+](=O)[O-])cc(C)c1OCC(=O)N/N=C/c1ccc(OC(=O)c2ccccc2)cc1	7.2	-12.1	2.1	-16.0	14.1	7.7	.	.
SMILES	TROY signal inh	KKLEB cytotox	Peg3 prom inh	TWEAK-Fn14 inh	CF NFkB block	HIF-2a block	HIF-2a inh conf	HIF-1a counter	others
COc1ccc2[nH]c3c(=O)n(N)c(=O)[nH]c3c2c1	-29.9	4.1	13.7	2.4	-6.2	10.3	.	.
COc1cc(S(=O)(=O)NCC(c2ccco2)N2CCCCC2)ccc1NC(C)=O (stereo not drawn)	-9.1	3.7	-4.8	5.9	1.9	1.9	.	.
CCCCNC(=O)/C(C#N)=C/c1cccnc1	13.9	12.0	23.4	-9.0	-16.8	12.8	.	.
CC(C)(C)NC(=O)CON=C1c2ccccc2-c2ccccc21	-0.6	-17.3	10.9	32.1	9.6	-20.7	.	.
CCOC(=O)COc1ccc(S(=O)(=O)NCCC2=CCCCC2)cc1	5.8	0.4	11.1	12.4	10.0	54.1*	7.3	-0.6
CCCn1c(SCC(=O)c2cc(OC)ccc2OC)nnc1C(C)C	18.5	13.8	23.8	-0.9	-5.2	7.8	.	.
COCCOC(=O)c1[nH]c2c(c1C)C(=O)CC(c1cc(OC)c(OC)c(OC)c1)C2 (stereo not drawn)	5.9	-5.2	18.8	18.8	-16.1	13.7	.	.
Cc1cc(N2C(=O)C(O)=C(C(=O)c3ccc(C)o3)C2c2cccc(Cl)c2)no1 (stereo not drawn)	-13.7	8.4	1.2	-6.2	-18.7	12.5	.	.
CCOC(=O)c1cc(CO)cc(C(=O)OCC)c1	5.4	-7.5	21.7	12.0	-15.6	21.4	.	.
O=C(Nc1cccc(Cl)c1)c1cc(N=Nc2ccc([N+](=O)[O-])cc2Cl)ccc1O	39.2	-32.3	79.0*	82.8*	76.2*	-83.9	.	.	Mdm2 MdmX conf=95.5*
COc1ccc(NC(C)=O)cc1NC(C)C(=O)Nc1ccc(F)cc1 (stereo not drawn)	-2.5	-2.2	4.8	-2.7	-3.8	13.7	.	.
CN(CC(=O)Nc1ccc(F)cc1)C(=O)c1cc([N+](=O)[O-])ccc1N1CCOCC1	-7.0	22.1	6.8	2.6	-29.0	1.6	.	.

Screening results (PubChem)
